Source: PubChem BioAssay
The source made the active and inactive calls. Unless noted, no rule for the calls is given here.

Legend:
[1] = tested on: Wnt5a (protein binding on small-molecule microarray); test: small molecules binding Wnt5a protein – biophysical, small-molecule microarray, 635/667 nm fluorescence, primary screen (AID 1142); details: 635 nm fluorescence, higher = more signal;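 also: fluorescence read at 667 nm with signal to noise per printed feature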
[2] = ATP-based viability of Huh7 replicon cells – cell-based, CellTiter-Glo luminescence, basal, 48 h, cytotoxicity control for HCV replication inhibitor project, primary screen (AID 1143); details: higher = more signal, called active from +8 up or from −8 down;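 also: Huh7 hepatoma cells carrying a hepatitis C replication reporter with no stimulus; test concentration not given here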
[3] = Pseudomonas biofilm growth suppression – PAO1 strain, BacTiter-Glo luminescence, LB-PBS, primary screen (AID 1144); details: P. aeruginosa PAO1 biofilm, 12 h, higher = more signal
[4] = basal CRE-LacZ reporter activity in PC12 – cell-based, unstimulated, primary screen (AID 1145); details: no forskolin, luminescence, 4.5 h, higher = more signal, called active from +8 up or from −8 down
[5] = forskolin-driven CRE-LacZ activity in PC12 – cell-based, CRE-LacZ reporter, forskolin-stimulated, primary screen (AID 1146); details: luminescence, 4.5 h, higher = more signal, called active from +8 up or from −8 down;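 also: PC12 cells with 6xCRE LacZ reporter stimulated by forskolin 10 µM; beta-galactosidase reporter signal reflecting CREB driven transcription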
[6] = target: Streptavidin (Streptomyces avidinii) (UniProt P22629); test: compounds binding control protein streptavidin – biophysical, small-molecule microarray, 635/667 nm fluorescence, artefact control for SMM compound annotation, primary screen (AID 1147); details: higher = more signal;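 also: signal reflects streptavidin binding to arrayed compounds as a control protein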
[7] = probe aInhba binding on compound microarray – biochemical, small-molecule microarray, 635/667 nm fluorescence, primary screen (AID 1148); details: higher = more signal;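 also: score merges 667nm spot fluorescence with signal-to-noise for antibody binding to printed compounds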
Torsin-1A (Homo sapiens) [8] = target: Torsin-1A (Homo sapiens) (UniProt O14656); test: TOR1A wild-type binding on microarray – cell lysate, small-molecule microarray, lysate, 635/667 nm, primary screen (AID 1149); details: COS7 hTOR1A-WT lysate, 635 nm fluorescence, higher = more signal
Torsin-1A (Homo sapiens) [9] = target: Torsin-1A (Homo sapiens) (UniProt O14656); test: torsin A mutant lysate binding on microarrays – cell lysate, small-molecule microarray, COS7 lysate, 635/667 nm fluorescence, primary screen (AID 1150); details: COS7 hTOR1A mutant lysate, 635 nm fluorescence, higher = more signal;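 also: score pools 667 nm emission and signal to noise measuring lysate protein binding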
[10] = tested on: Sonic hedgehog protein (Shh); test: Sonic hedgehog microarray binding compounds – biochemical, small-molecule microarray, 635/667 nm fluorescence, primary screen (AID 1151); details: 635 nm fluorescence, higher = more signal;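 also: Shh protein binding to compounds spotted on small-molecule microarray slides; score combines spot fluorescence intensity with signal-to-noise across triplicate slides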

Chain of Torsin-1A (Homo sapiens) (O14656 whole entry, looked up): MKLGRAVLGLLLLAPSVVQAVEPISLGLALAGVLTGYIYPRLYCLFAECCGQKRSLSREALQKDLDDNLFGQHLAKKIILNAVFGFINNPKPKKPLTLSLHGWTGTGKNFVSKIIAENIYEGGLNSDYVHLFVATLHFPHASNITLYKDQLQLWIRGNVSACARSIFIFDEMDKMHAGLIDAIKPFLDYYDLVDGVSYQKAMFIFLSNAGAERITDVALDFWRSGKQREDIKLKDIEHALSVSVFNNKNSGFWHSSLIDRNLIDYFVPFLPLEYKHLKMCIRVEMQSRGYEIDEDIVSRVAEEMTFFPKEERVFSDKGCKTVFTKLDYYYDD
Chain of Streptavidin (Streptomyces avidinii) (P22629 whole entry, looked up): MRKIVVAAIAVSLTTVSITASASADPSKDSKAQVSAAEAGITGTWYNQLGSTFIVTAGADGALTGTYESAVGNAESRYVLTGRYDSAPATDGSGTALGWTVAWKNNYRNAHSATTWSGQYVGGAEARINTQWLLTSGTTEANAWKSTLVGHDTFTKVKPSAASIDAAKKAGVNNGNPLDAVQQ

SMILES | composite z-score [1] | z-score [2] | z-score [3] | z-score [4] | z-score [5] | composite z-score [6] | composite z-score [7] | composite z-score (Torsin-1A (Homo sapiens) [8]) | composite z-score (Torsin-1A (Homo sapiens) [9]) | composite z-score [10]
COc1cc(OC)c(C(O)C2C=CC3C(=O)NC(=O)C3N2Nc2ccccn2)cc1Br (stereo not given) | 0.364 | 0.996 (inactive) | -0.874 (inactive) | -0.326 (inactive) | -0.527 (inactive) | -0.118 | -0.0791 | -0.105 | 0.197 | 0.754
C[N+](C)(C)CCCC[C@@H]1NC(=O)[C@@H]2C[C@H](C(=O)NCCCCCN)[C@H](c3ccc(O)cc3)N2C1=O | 0.557 | -0.496 (inactive) | -0.771 (inactive) | 0.143 (inactive) | -0.441 (inactive) | 1.49 | 0.491 | 0.632 | 0.659 | 1.61
CC(C)NC(=O)[C@@H]1c2ccccc2C(=O)N(C(C)C)[C@H]1c1ccc(CO)cc1 | -0.152 | 0.245 (inactive) | 1.28 (inactive) | 0.441 (inactive) | 0.0729 (inactive) | -0.977 | -0.193 | 0.0645 | 2.08 | -0.659
COCCCNC(=O)[C@]1(Cc2ccccc2)N=C(c2ccc(OCCCO)cc2)O[C@@H]1c1ccccc1CN=[N+]=[N-] | 0.703 | -3.68 (inactive) | -0.0105 (inactive) | -0.09 (inactive) | -1.03 (inactive) | 1.31 | 0.491 | 0.52 | 0.82 | -0.147
COCCOC(=O)N1C(=O)[C@@]2(c3cc(C#CCCO)ccc31)[C@H](c1ccc(O)cc1)N1[C@H](c3ccccc3)[C@H](c3ccccc3)OC(=O)[C@H]1[C@@H]2C(=O)N1CCN(c2ncccn2)CC1 | 0.449 | -1.97 (inactive) | -0.185 (inactive) | -0.459 (inactive) | 0.648 (inactive) | 0.842 | 1.62 | 0.852 | 0.606 | 1.53
COC(=O)[C@@]1(CCC(=O)OC(C)(C)C)N=C(c2ccc(OCCCO)cc2)O[C@H]1c1ccccc1 | 0.762 | -3.61 (inactive) | -0.24 (inactive) | 2.25 (inactive) | -2.12 (inactive) | -0.888 | 0.0319 | -0.831 | -0.275 | 0.443
COCC(=C=CC[C@H](O)c1cccc(OCCO)c1)CCO | 0.461 | 0.15 (inactive) | -0.833 (inactive) | 0.0281 (inactive) | 0.324 (inactive) | -0.33 | -0.12 | -0.744 | -0.434 | 1.81
